sEH activator: increases human soluble epoxide hydrolase activity; actives 0.04% (n = 91,000); purified human sEH enzymatic activity, activator screen; AID 717; P34913; activation, % at 2 µM; in the data active = activation above about 37%
Target sequence (P34913 whole entry, looked up): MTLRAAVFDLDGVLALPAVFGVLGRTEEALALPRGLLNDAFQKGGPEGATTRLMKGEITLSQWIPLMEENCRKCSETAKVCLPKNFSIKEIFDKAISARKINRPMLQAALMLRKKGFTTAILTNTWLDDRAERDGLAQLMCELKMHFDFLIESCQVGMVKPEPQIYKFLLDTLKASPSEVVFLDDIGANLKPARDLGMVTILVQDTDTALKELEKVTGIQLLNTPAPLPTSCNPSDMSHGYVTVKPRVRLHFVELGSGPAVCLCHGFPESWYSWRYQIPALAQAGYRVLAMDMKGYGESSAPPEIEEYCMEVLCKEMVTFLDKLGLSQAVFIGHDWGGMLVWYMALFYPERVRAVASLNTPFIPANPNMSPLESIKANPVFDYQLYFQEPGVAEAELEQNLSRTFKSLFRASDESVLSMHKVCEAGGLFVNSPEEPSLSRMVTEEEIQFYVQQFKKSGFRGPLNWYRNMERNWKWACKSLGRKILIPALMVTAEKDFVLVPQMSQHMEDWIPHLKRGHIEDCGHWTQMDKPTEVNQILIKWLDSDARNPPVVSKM
Measles CPE: protection of cells from measles virus. protection (pct of control), % at 4 µM. Measles virus-infected cells, CPE protection, absorbance. actives 1.5% (n = 140,000); in the data active = protection mostly above about 24%, no sharp cut-off; inactive = mostly below about 26%
sEH inhibitor: inhibitors of human soluble epoxide hydrolase; inhibition, % at 2 µM; P34913; actives 0.34% (n = 91,000); AID 707; recombinant human sEH enzymatic activity assay; in the data active = inhibition above about 80%
cytoskel mod: cytoskeleton assembly modification; HUVEC TNFa F-actin phalloidin imaging, high content; inhibition, % at 2 µM; actives 0.18% (n = 91,000); AID 836;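 active = inhibition above the batch mean plus 3 SD and confirmed as a hit by visual image inspection, cut at about 30% in these data, passing the limit was not always enough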
Calb biofilm kill: kills Candida albicans biofilms. inhibition, % at 6 µM. AID 834. actives 0.14% (n = 85,000). C. albicans biofilm + clotrimazole, Alamar Blue;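 active = inhibition above 20%; inactive = inhibition below 20%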;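 also: preformed 24 hr biofilms exposed to compound for 48 hr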
Hits are given with their value; – = inactive; · = no result given. Shown are actives, neighbours in structure and some others; about 1.9% of the full set was active somewhere.

SMILES | sEH activator | Measles CPE | sEH inhibitor | cytoskel mod | Calb biofilm kill
O=C1OCC(CO)(CO)N=C1NNc1ccccc1Cl | – | – | – | 31.3 | ·
CC(C)(C)NC(=O)c1nc2nc(-c3ccccc3)cc(C(F)(F)F)n2n1 | · | – | · | · | ·
CCOCN(C(=O)Cn1c(CO)nc2ccccc21)c1c(C)cccc1CC | – | 34.6 | – | – | –
CCCN(CCC)c1ncnc2c1cnn2-c1ccc(OC)cc1 | – | 92 | – | – | –
CCC(=O)Nc1ccc(N2CCN(C(=O)c3ccccc3C)CC2)cc1 | – | – | – | – | –
O=C(Nc1ccccc1)c1cc(S(=O)(=O)N2CCOCC2)cs1 | – | – | – | – | –
Cc1ccccc1NC(=O)c1ccc(CN2CCC(Cc3ccccc3)CC2)cc1 | – | 50.7 | – | – | ·
CCc1nnc(NC(=O)C(=O)NCCOC(=O)c2ccccc2)s1 | – | – | – | – | ·
O=C(COC(=O)c1cc(S(=O)(=O)N2CCOCC2)cs1)c1ccccc1 | – | 51.0 | – | · | ·
N#Cc1cc2c(nc1SCC(=O)Nc1nccs1)CCCCC2 | – | 34 | – | – | –
Cc1nc2ncnn2c(C)c1CCC(=O)N1CC(C)CC(C)C1 (stereo unspecified) | – | – | – | – | –
O=C(Cc1ccc([N+](=O)[O-])cc1)Nc1cccc(C(F)(F)F)c1 | · | 73 | · | · | ·
Cc1ccc(C(=O)NNC(=O)CCC(=O)Nc2cccc(Cl)c2C)cc1 | · | – | · | · | ·
COc1ccc(CC(=O)Nc2cccc(-c3nnc(-c4cccc(C)c4)o3)c2)cc1OC | · | – | · | · | –
Cc1ccc(S(=O)(=O)N2CCCN(S(=O)(=O)C3CCS(=O)(=O)C3)CC2)cc1 (stereo unspecified) | – | – | – | – | –
CCCCCCNC(=O)C(C#N)c1nc2ccccc2nc1N1CCOCC1 (stereo unspecified) | – | 47 | – | – | –
O=C(O)CCC(=O)NC1CCCCCCC1 | – | – | – | 100.0 | –
COC(=O)c1ccc(/C=C/C(=O)c2ccc(OC)c(OC)c2)cc1 | – | – | – | – | ·
CC(C)(C)c1cnnn1-c1ccc(NC(=O)c2ccc(Br)o2)cc1 | – | – | – | · | –
Cc1ccc(Nc2nc(CSc3nnc(-c4cccnc4)n3-c3ccccc3C)cs2)cc1 | · | 53.4 | · | · | ·
CCCN1CNC(=S)N(c2cc(C)ccc2C)C1 | – | 34 | – | – | –
Cc1cccc(OCC(=O)Nc2ccc(N3CCN(C(=O)c4ccccc4)CC3)cc2)c1 | · | – | · | · | ·
O=C(CC(c1ccccc1)c1ccco1)Nc1nccs1 (stereo unspecified) | · | 25 | · | · | ·
COc1ccc(OC)c(Nc2nc3nonc3nc2N2CCCCC2)c1 | – | – | – | – | ·
Cc1cc(/C=N/Nc2ccc([N+](=O)[O-])cn2)c(C)n1-c1ccccc1 | – | – | – | – | 25
SMILES | sEH activator | Measles CPE | sEH inhibitor | cytoskel mod | Calb biofilm kill
COc1ccc(CCNC(=O)c2cc(CC(C)C)on2)cc1OC | – | 40 | – | – | –
COc1c2c(nc3ccccc13)OC(C(C)(O)COC(C)=O)C2 (stereo unspecified) | – | 32 | – | · | –
COc1ccc(C2CC23N=C(c2ccccc2)OC3=O)cc1 (stereo unspecified) | · | 43.5 | · | · | ·
CC(=O)c1c(C)[nH]c(C(=O)NCc2ccccc2Cl)c1C | – | – | 85 | · | –
CCOC(=O)C(=O)NNc1cccc(C)c1C | · | 44.6 | · | · | ·
CC(=O)Nc1cc(NC(C)=O)cc(C(=O)NC(C)(C)C)c1 | · | – | · | – | –
CCN(CC)C(=O)C1CCCN(C(=O)Nc2ccccc2)C1 (stereo unspecified) | – | 35 | – | – | –
Cc1ccc(S(=O)(=O)CCC(=O)NCc2ccco2)cc1 | – | – | – | – | ·
O=C(Cc1ccc(F)cc1)Oc1ccc(C(=S)N2CCCC2)cc1 | · | – | · | · | ·
O=C(COc1ccc2c(c1)CCC2)N1CCc2ccccc21 | – | – | – | – | –
O=C(c1ccc(Cl)cc1Cl)C1(n2cncn2)Oc2ccccc2C1O (stereo unspecified) | · | – | · | · | –
CC(=O)c1c(O)cc(=O)n(-c2ccccc2)c1-c1ccc(Cl)cc1 | · | – | · | · | ·
O=C(Nc1cccc(S(=O)(=O)N2CCCCC2)c1)c1ccc2c(=O)n3c(nc2c1)CCCCC3 | · | – | · | · | ·
CC1CN(c2ccccc2)C(=O)CS1 (stereo unspecified) | – | – | – | – | –
O=C(O)CCN1C(=O)C2CCCCC2C1=O (stereo unspecified) | – | – | – | · | 37.0
Cc1cc(C)n(-c2ccc(C(=O)OCC(=O)Nc3ccc([N+](=O)[O-])cc3)cc2)n1 | · | 44.1 | · | · | ·
CC1(C)CC(=O)C(C=NCCN2CCNC2=O)=C(O)C1 | · | 35 | · | · | –
CCOC(=O)c1c(C)[nH]c(C(=O)C(C)OC(=O)c2cccc(OCc3c(C)noc3C)c2)c1C (stereo unspecified) | · | 77 | · | – | –
CCCOc1cc(C)c(S(=O)(=O)NC2CC(C)(C)NC(C)(C)C2)cc1C | · | – | · | · | ·
COc1ccc(NC(=O)N2CCCCC2c2cccnc2)cc1 (stereo unspecified) | · | – | · | · | ·
COc1ccc(Cc2nnn(CC(=O)O)n2)cc1 | – | – | – | – | –
Cc1nnc(N2C(=O)c3cccc4cccc(c34)C2=O)s1 | – | – | – | – | –
Cc1cc(C)c(C#N)c(SCC(=O)Nc2ccc3c(c2)OCO3)n1 | – | – | – | – | –
Cc1cs/c(=N/C(=S)Nc2ccccc2)n1C | · | – | · | · | ·
CCOc1ccc2[nH]c(C)c(CN3CCOCC3)c(=O)c2c1 | – | – | – | 76 | –
SMILES | sEH activator | Measles CPE | sEH inhibitor | cytoskel mod | Calb biofilm kill
O=C(NCc1ccc(F)cc1)C1CCCN(C(=O)Nc2ccccc2)C1 (stereo unspecified) | – | – | – | – | –
CC1(C)c2ssc(=S)c2-c2ccccc2N1C(=O)CSC1=NCCS1 | – | 38 | – | – | ·
Cc1cc(OCC(=O)N(C(C)C)C(C)C)cc(C)c1Br | · | – | · | · | ·
Cc1ccc2cc(CN(Cc3cccs3)Cc3nnnn3CC3CCCO3)c(=O)[nH]c2c1 (stereo unspecified) | – | 31 | – | – | –
CN(C)c1ccc(C=C(c2nnnn2-c2ccccc2)c2nnnn2-c2ccccc2)cc1 | · | 22.6 | · | · | ·
COC(=O)Cn1cnc2c1c(=O)n(C)c(=O)n2C | – | – | – | – | –
CCn1c2ccccc2c2cc(CN3CCN(S(=O)(=O)Cc4ccccc4)CC3)ccc21 | · | – | · | · | ·
Cc1cc(C(=O)NCc2cccnc2)cs1 | – | – | – | – | –
Cn1c(=O)c2c(ncn2CCCNC2=CC(C)(C)CC(=O)C2)n(C)c1=O | – | 17 | – | – | –
O=C(NC1CCCCCCC1)C1CCN(S(=O)(=O)N2CCC3(CC2)OCCO3)CC1 | – | – | 88 | – | –
O=C(NC(c1ccc(Cl)cc1)c1c(O)ccc2ccccc12)c1ccccc1 (stereo unspecified) | · | 42 | · | · | ·
O=c1[nH]c(NC2CCCCC2)c([N+](=O)[O-])c(=O)[nH]1 | · | 28 | · | · | ·
COc1ccccc1-c1cc(C(=O)NCCc2ccccc2)no1 | – | – | – | · | –
O=C1C2CCCN2C(c2cccs2)N1c1ccc(Cl)cc1 (stereo unspecified) | · | 25.2 | · | – | –
COc1ccc(NC(=O)CSc2nc(-c3ccncc3)nn2CC(=O)N2CCCC2)cc1 | · | – | · | · | –
COc1ccc(OCCC(=O)OCc2c(C)noc2C)cc1 | – | 35 | – | – | ·
O=c1cc(O)c2c(=O)n(C3CCCCC3)c3ccccc3c2o1 | – | – | – | – | ·
CNC(=O)c1cc(C)c(-c2ccccc2)s1 | – | 49 | – | – | –
